Laboratory results published in PubChem BioAssay AID686979 (National Center for Advancing Translational Sciences (NCATS), 2013).
Screen size: about 420,000 compounds; about 50,000 (12%) were called active. A call without a number means that no potency is given here. Inconclusive results (about 26%) are left out. Calls follow the shape of the dose curve; as a rule, active = well fitted inhibition curve with a large enough effect; inconclusive = small, poorly fitted or top-dose-only effect; inactive = flat fitted curve, though single readings scatter. This excerpt belongs to a sample that is enriched for actives.

Assay: qHTS for Inhibitors of human tyrosyl-DNA phosphodiesterase 1 (TDP1): qHTS in cells in presence of CPT; also: nearly all actives have a fitted effect of over 55% in size
Details: chicken DT40 Tdp1-/-;hTDP1 cells + 20 nM CPT, ATP luminescence, 48 h; series mostly up to 46.2 µM
Procedure, shortened: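 Cell growth measured by CellTiter-Glo luminescence after a minimum 48 h, 37 C compound exposure with 20 nM CPT in Tdp1-knockout DT40 cells stably expressing hTDP1, seeded 400/well; qHTS titration format.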
Potency is read from the fitted curve at half-maximal effect.

SMILES	Potency
O=C1COc2c1ccc(O)c2O	inactive
Cc1ccc(S(=O)(=O)N(Cc2ccc(Cl)cc2)c2ccccc2C(=O)NCc2cccnc2)cc1	18.4 µM (active)
Cc1n[nH]c(=O)n1-c1ccc(C(C)C)cc1	inactive
O=C1CCC[C@@H]2C[C@@]3(C[C@@H]4CCN1[C@H]24)Nc1ccccc1NC3=NCc1ccccc1	inactive
c1ccc(-n2nnnc2N2CCOCC2)cc1	inactive
CCCCn1nnnc1C1(C)CCC(=O)N1Cc1ccc(OC)c(OC)c1 (configuration not stated)	inactive
CC1CCCCN1C(=S)NCc1ccccc1 (configuration not stated)	inactive
COc1cc(C(C(=O)NC2CCCC2)N(C(=O)c2ccco2)c2ccccc2C(C)=O)cc(OC)c1OC (configuration not stated)	inactive
O=C(NCCCN1CCCCC1)C1CCCN(c2ncnc3c2nc2n3CCCCC2)C1 (configuration not stated)	inactive
Cn1c(C(=O)N2CCC(C(N)=O)CC2)cc2c(=O)n(C)c3ccccc3c21	inactive
O=C(NCC(=O)N1CCCC(C(F)(F)F)C1)c1ccccc1F (configuration not stated)	inactive
Cc1cccc(CSc2ccc(-c3cccs3)nn2)c1	inactive
Cc1nnc(OCC(=O)NCCC2=CCCCC2)c2ccccc12	inactive
O=c1c(Cl)c(NC2CC2)cnn1-c1ccccc1	inactive
OC[C@H]1O[C@@H](c2nc(-c3nc(-c4ccc(F)cc4)no3)cs2)[C@H](O)[C@@H](O)[C@H]1O	inactive
Cc1cc2nc(NC(=O)c3ccc(S(=O)(=O)N4CCOCC4)cc3)sc2cc1C	inactive
O=C(O)CCCCC(=O)O	inactive
Cc1cccc(NC(=S)NCc2ccc3[nH]c4c(c3c2)CCCC4)c1	23.1 µM (active)
CCCC[C@@H]1CN=C(N)N1CCc1cccc(F)c1	9.2 µM (active)
COc1ccc(CCNC(=O)CN2CCC(n3nnc4cc(F)ccc43)CC2)cc1OC	inactive
O=C1C(Cl)=C(N2CCOCC2)C(=O)N1c1ccccc1	inactive

SMILES	Potency
CCCCN1CC(COCc2ccccc2)OCCS1(=O)=O (configuration not stated)	inactive
CC(Sc1nnc(COc2ccccc2)n1-c1ccccc1)C(=O)O (configuration not stated)	inactive
COc1ccc(C(CC(=O)c2ccccc2)S(=O)(=O)c2ccccc2)cc1 (configuration not stated)	23.1 µM (active)
CN(C)CCCn1c(SCc2ccc(Cl)cc2)nnc1-c1ccncc1	inactive
Cc1c(Cl)cccc1NC(=O)C1CCCN(c2ncnc3onc(C)c23)C1 (configuration not stated)	8.2 µM (active)
CCCCNC(=O)C1CCC(=O)N1CCc1ccccc1 (configuration not stated)	inactive
CCOCCCNC(=O)c1cc2c(=O)n3ccccc3nc2s1	inactive
COc1ccc(-c2noc(CN(C)S(=O)(=O)c3ccc(C)cc3)n2)cc1	16.4 µM (active)
COc1ccc(CCNC(=O)C(=O)NCC2OCCN2S(=O)(=O)c2ccc(F)cc2)cc1OC (configuration not stated)	inactive
OC(COc1ccc(Br)cc1)CN1CCCC1 (configuration not stated)	inactive
CC(C)c1nc2cc(C(=O)NC(C)c3cnn(C)c3)ccc2o1 (configuration not stated)	inactive
COc1ccc(OC)c(NC(=O)CSc2nc(-c3ccccc3)cc(=O)[nH]2)c1	inactive
Cn1c(SCC(=O)N2CCCCC2)nc2c(c1=O)SCC2	inactive
O=C(NNS(=O)(=O)c1ccc(F)cc1)c1ccc([N+](=O)[O-])cc1Cl	inactive
CC(=O)NC12CC3CC(C1)CC(C(=O)N1CCN(C(=O)c4ccco4)CC1)(C3)C2	inactive
CCOc1c2ccc(C(=O)NCc3ccc4c(c3)OCO4)cc2nn1C	inactive
Cc1cc(-c2ccc(C)c(S(=O)(=O)NC(C)Cc3ccco3)c2)on1 (configuration not stated)	inactive
O=C(Nc1cccc(C(=O)N2CCCC2)c1)c1ccccc1	inactive
CCOC(=O)c1ccc(-n2c(CCC(=O)O)ccc2-c2ccccc2)cc1	inactive
CC(/C=C/C1(O)C(C)CC(=O)CC1(C)C)OC1OC(CO)C(O)C(O)C1O (configuration not stated)	inactive
CC(NC(=O)c1ccco1)c1ccc2c(c1)OCO2 (configuration not stated)	inactive

SMILES	Potency
CC(=O)c1ccc(NC(=O)C(C)OC(=O)c2ccc(NS(=O)(=O)c3ccc4[nH]c(=O)[nH]c4c3)cc2)cc1 (configuration not stated)	inactive
Cc1ccc(S(=O)(=O)N(C)C)cc1NC(=O)C1Cc2ccccc2CN1C(=O)c1ccco1 (configuration not stated)	inactive
CCCc1[nH]nc2c1C(c1ccc(OC)c(Cn3nc(C)c(Br)c3C)c1)C(C#N)=C(N)O2 (configuration not stated)	inactive
COc1ccc(-c2noc(CSc3nc4ccc(C)cc4[nH]3)n2)cc1	20.6 µM (active)
CN1CCN(c2ccc(NC(=O)c3cc(Cl)c4c(c3)OCCO4)cc2)CC1	inactive
CCCCOc1ccc(CN2C(=O)C(=O)c3cc(Br)cc(C)c32)cc1OC	0.82 µM (active)
Cc1nnc(Sc2nc3c(c(=O)[nH]c(=O)n3C)n2Cc2ccccc2)s1	inactive
CCN(CC(=O)NCc1cccs1)S(=O)(=O)c1ccc(NC(C)=O)cc1	inactive
COc1ccc(OC)c(NC(=O)C2CCCN2S(=O)(=O)c2cccc3nsnc23)c1 (configuration not stated)	inactive
COc1nc(NC2CCCCC2)nc(N2CCCCCC2)n1	22.4 µM (active)
Cc1cc(NS(=O)(=O)c2ccc(NC(=O)c3ccccc3C)cc2)nc(C)n1	inactive
O=C(CCl)N(Cc1cccc([N+](=O)[O-])c1)c1cccc(Cl)c1	2.31 µM (active)
CCOC(=O)C1CCCN(C(=O)c2ccc(-n3ccc4ccccc43)s2)C1 (configuration not stated)	18.4 µM (active)
CCNC(=O)N1CCCC(C(=O)c2ccc(-c3ccccc3)cc2)C1 (configuration not stated)	20.6 µM (active)
COc1cccc(CNC(=O)CN2C(=O)CCc3cc(S(=O)(=O)N4CCOCC4)ccc32)c1	inactive
CCOC(=O)c1cccc(NC(=O)c2cc(CN3CCCC3)on2)c1	inactive
CCc1cc2c(=O)c(-c3nc4ccccc4n3C)c(CCCC(=O)O)oc2cc1OC(=O)C(C)(C)C	inactive
CCc1c(C)nc(N)n2c(SCC(=O)NC3CCCCC3)nnc12	inactive
CCc1ccccc1N1CN(Cc2ccco2)CNC1=S	inactive
Cc1ccc2nc(COc3cccc(NC(=O)c4ccccc4Cl)c3)cc(=O)n2c1	inactive
